# Source: ChEMBL document CHEMBL4513216, “Probing the Open Global Health Chemical Diversity Library for Multistage-Active Starting Points for Next-Generation Antimalarials” (ACS Infect Dis, 2020)
# Out of some 69,000 compounds screened, about 8,600 (12%) showed an effect of 50% or more. Only a selection was taken, and strong results are over-represented in it overall.
# Test system: Plasmodium berghei
# Test: Screen against P. berghei liver stage (PbLuc), transformed with Luciferase, at 10uM
# Type: functional, HepG2
# Settings: tested at 10 uM
row,Compound,INHIBITION [%]
1,COCCn1ccc2ccc(C(=O)O)cc21,-19.6
2,Cc1ccc(-c2nc(CSCCC(=O)NC(N)=O)co2)c(C)c1,87.4
3,Cc1cc(C(=O)N2CCCN(Cc3cnn(C)c3)CC2)no1,27.335
4,CNC(=O)CN1CCC(CN(C)Cc2ccncc2Cl)CC1,-22.1
5,Cc1cccc(CN2CCCn3c(nnc3CN3CCCC3=O)C2)n1,24.8
6,Cc1cnc(CN2CCN(c3ccc4nncn4n3)C(C)C2)cn1 (centres undefined),23.7
7,CCN(CCNC(=O)c1cccc(C)c1C)C1CC1,-16
8,Cc1cnn(CC(C)NCc2nc(-c3ccccn3)no2)c1 (centres undefined),56.1
9,Cc1nc(Cn2c3c(ccc2=O)CCN(CC2CCC2)CC3)cs1,-18.5
10,Cc1nn(C)c(=O)c2nn(-c3ccc(Cl)cc3)c(C)c12,28.5
11,O=C(NC[C@H]1OC[C@@H](NC2CCC2)[C@@H]1O)c1cccs1,18.4
12,COc1cccc(CNc2c(O)c(=O)c2=O)c1,0.207
13,CCn1c(C)nnc1CN(C)C1CCN(Cc2nnc(C3CC3)o2)C1 (centres undefined),36.1
14,O=C(Cc1ccc(F)cc1)N1CCn2cc(Cn3cccn3)nc2C1,51.2
15,c1ccc(COCCN2CCc3[nH]cnc3C2c2ccco2)cc1 (centres undefined),63.3
16,Cc1ccc(C2CSCCN2C(=O)c2ccncc2)cc1 (centres undefined),-2.39
17,O=c1c2c[nH]c(N3CCOCC3)nc-2cn1C1CCS(=O)(=O)C1 (centres undefined),24
18,Cc1ccc(F)cc1S(=O)(=O)N1C[C@@H](C)[C@@](C)(O)C1,43.6
19,Cn1ncc2c1CCCC2NCc1cccc(OC2CCCC2)c1 (centres undefined),50.5
20,O=C(NC1CC1)[C@H]1C[C@H]2OCC[C@H]2N(Cc2cccc3ccccc23)C1,11.4
21,Cc1c(C[S+](C)[O-])cccc1NC(=O)c1cc(Cl)ccn1 (centres undefined),-42.1
22,CN(C)c1ccc(CNC(=O)NCCc2ccccn2)cn1,-22.9

row,Compound,INHIBITION [%]
1,CCN(C)C(=O)c1cnc(-c2noc3cc(N4CCCCC4)ccc23)s1,76.3
2,COC(=O)[C@H]1CN(C(=O)c2cscn2)C[C@@H]1c1ccc(F)cc1,32.8
3,N#Cc1cccc(C(=O)NC2CCc3c(ccc(=O)n3CC3CC3)C2)c1 (centres undefined),-19.2
4,CCc1noc(C2CCCCN2C(=O)c2nnc3ccccc3n2)n1 (centres undefined),62.4
5,C[C@@H]1CN(C(=O)CCCN2CCCC2)CC[C@@]1(O)C1CCOCC1,10.6
6,COc1ccc(OCc2sc(C3(O)CCCNCC3)nc2C)cc1 (centres undefined),31.3
7,Cn1cc(NS(=O)(=O)c2ccc(C(F)(F)F)cc2)ccc1=O,60.5
8,Fc1ccc(CN2CCC(c3n[nH]c4nccnc34)CC2)cc1F,35.3
9,CC(=O)Nc1ccc(CNc2cccc(OCCF)c2)cc1,25.2
10,CC(C)Cc1nc(CN2CCOC(Cn3cncn3)C2)no1 (centres undefined),15.3
11,CC(=O)N1CCC(n2ccc(-c3cnc(NCC(C)C)nc3)n2)CC1,56
12,CC(C)N(Cc1ccccc1)Cc1csc(-c2ncccn2)n1,-50.2
13,CCc1ccc(-c2noc(Cn3nc(C(N)=O)ccc3=O)n2)cc1,-16.3
14,Cn1ccc2c(NC(=O)Cn3ncc4c(c3=O)CCCCC4)cccc21,6.29
15,CC(=O)N1CCCN(C(=O)c2ccc(Cn3ccccc3=O)o2)CC1,19.45
16,CCC(CNC(=O)Cn1ccnc1)Oc1cccc(F)c1 (centres undefined),42.4
17,Cc1ccc(CNC(=O)NC(C)CN2CCOCC2)s1 (centres undefined),14
18,Cc1cccc(NC2CCN(C(=O)Nc3ccncc3)CC2)n1,16.8
19,CCN1CCN(C)C(=O)C12CCN(Cc1csc(C)n1)CC2,-1.28
20,O=C(c1cnccn1)N1CCCC(Cc2cncc3ccccc23)C1 (centres undefined),-39.4
21,CN(C)CCCNC(=O)c1cnc(Cc2ccc(F)cc2)s1,73.1
22,O=C(C1CCOC1)N1C[C@H]2CN(Cc3nccs3)C[C@H]2C1 (some centres undefined),17.1

row,Compound,INHIBITION [%]
1,Cc1cc(CN(C)CC(c2cccs2)N2CCOCC2)on1 (centres undefined),-48.4
2,Cc1nn(C)c(Cl)c1C(=O)NCC1(C(N)=O)CCOCC1,27.5
3,Cc1ccc(C2COCCN2C(=O)c2cccc(N(C)C)c2)o1 (centres undefined),32.9
4,O=C1[C@H]2CN(Cc3ccoc3)C[C@H]2CN1Cc1ccncc1,45.1
5,O=C(CN1CCC(c2cc(=O)n3c(n2)CCCCC3)C1)N1CCCCC1 (centres undefined),1.5
6,CCn1c(CN(C)Cc2cnc(C)s2)nc2c(F)cccc21,37.8
7,CC(CS(C)(=O)=O)N(C(=O)c1ccc(Cl)s1)C1CC1 (centres undefined),52.1
8,CCC(CNC(=O)COC)Oc1cccc(F)c1 (centres undefined),26.7
9,c1cncc(C[C@H]2[C@H](N3CCOCC3)CCN2Cc2cccs2)c1,-7.24
10,Cc1ccc2cc(C(=O)N3CCN(C(=O)N(C)C)CC3)ccc2n1,70.3
11,CCCC(=O)N(CCCN1CCOCC1)c1nc2c(C)c(C)ccc2s1,60.1
12,Cc1ccc(OCC(C)NS(C)(=O)=O)cc1C (centres undefined),15.7
13,Cn1ncc2c(N3CCCC4(CCNC4)C3)nc(C(C)(C)C)nc21 (centres undefined),63.8
14,Cn1nc(C2CCCN(Cc3ccccc3)C2)c2nccnc21 (centres undefined),64.9
15,Cc1ccc(CN2CCC3(CC2)C(=O)N(CC(C)C)CCN3C)s1,-31.9
16,Cc1oc(-c2ccsc2)nc1CNCCn1cccn1,53.4
17,c1c[nH]c(CN2CCCC(Cc3ccc(NC4CCCC4)nn3)C2)n1 (centres undefined),-3.02
18,Cc1nc2c(c(=O)n1C)CCN(Cc1cc3cc[nH]c3cn1)CC2,19.8
19,CNC(=O)c1ncn2c1CN(CCC(C)C)S(=O)(=O)c1ccccc1-2,64.9
20,c1ccc(Oc2ncccc2CNCc2ccccn2)cc1,19.7
21,Cc1cccc(Nc2ccc(C3CCCCN3)cn2)n1 (centres undefined),70.3
22,CNC(=O)c1nc2c(s1)CCN(C(=O)c1cccnc1)CC2,-10.4

row,Compound,INHIBITION [%]
1,c1cncc(CC2CN(c3cccnc3)CCO2)c1 (centres undefined),-43
2,CCn1cnnc1CNC(=O)N(C)Cc1cccc(OC(F)F)c1,36.1
3,CC(C)C[C@@H](N)C(=O)N(C)Cc1csc(C(C)C)n1,-40.5
4,CCN(Cc1cccc2c1OCO2)C(=O)NCc1ccccn1,-27.8
5,CC1(C)CN(CC(=O)NCc2ccccc2F)C[C@]1(C)O,-2.97
6,Cc1nc(-c2ccc(CO)cc2)cc(C2CCNCC2)n1,23.9
7,Cc1cccc(C(C(=O)N(C)Cc2ccon2)N(C)C)c1 (centres undefined),25.9
8,Cc1cc(C)n2ncc(CN3C[C@@H](O)[C@H](Oc4ccccc4)C3)c2n1,-5.71
9,CN(CC(=O)N1CCN(c2cnccn2)CC1)c1ccc(Cl)cn1,-1.38
10,CC(NC(=O)NC1CC1)c1nc(-c2ccccc2)cs1 (centres undefined),11.5
11,COc1ccc(NC(C)=O)cc1S(=O)(=O)Nc1ccon1,35.7
12,Cc1[nH]ncc1CCCNC(=O)Nc1ccc(F)cc1,78.2
13,N#CCCN(Cc1ccccn1)C(=O)c1cccc(CN2CCCC2)c1,61.8
14,Cn1nc2c(cc1=O)CN(CC(=O)Nc1nccs1)CC2,13.3
15,CC(=O)N1CCC2(CC1)C(=O)N(CC1CC1)c1ccccc12,1.56
16,CC(C)C1CN(C(=O)c2ccncc2)CCS1 (centres undefined),19.6
17,Cc1ccc(S(=O)(=O)NC(=O)c2cccc3c2OCCO3)c(C)c1,23.7
18,Cc1nc(NC(=O)N[C@H](CO)c2ccccc2)sc1C,7.3
19,O=C(c1csc(-c2ncccn2)n1)N1CCCC1Cn1cccn1 (centres undefined),41.5
20,CC(C)CSCCN1CCCN(S(C)(=O)=O)CC1,75.6
21,CCC(CC)(CNC(=O)NC1CCCC1(C)C)S(C)(=O)=O (centres undefined),2.49
22,O=C(Nc1cccnc1N1CCCC1)C1CCS(=O)(=O)C1 (centres undefined),-7.35

row,Compound,INHIBITION [%]
1,CC(C)Nc1ncnc2c1CCN(C(=O)CN(C)C)CC2,36.9
2,O=C(NC1CCCc2c1[nH]c1ccc(F)cc21)c1n[nH]c2c1CCC2 (centres undefined),61.2
3,CNc1ncc(CN(C)c2nc(C3CCCC3)nc3c2cnn3C)cn1,24.7
4,OCC1(O)CCCN(Cc2noc(-c3ccccc3)n2)CC1 (centres undefined),41.2
5,NC(=O)CN1CCCC1c1csc(Nc2cnccn2)n1 (centres undefined),51.5
6,Cc1cn2nc(N3CCCN(Cc4noc(C)n4)CC3)sc2n1,-9.14
7,CN1CCCC[C@@H]2[C@H]1[C@@H](c1ccccc1)CCN2S(=O)(=O)N1CCCC1,61.7
8,CC1c2ncc(Cn3cccn3)n2CCN1c1ncccn1 (centres undefined),23.1
9,Cc1ccc(C2CSCCN2C(=O)c2ccoc2C)o1 (centres undefined),13.3
10,CCS(=O)(=O)CCSc1ccc(Br)cc1,-59.8
11,COCC1CC2(CCN(Cc3ccoc3)CC2)CN1Cc1ccccn1 (centres undefined),48.4
12,CCN(C)S(=O)(=O)N1CCC(C(O)c2ccc(Cl)cc2)CC1 (centres undefined),50.1
13,CCOC(=O)N1CCC(n2cc3[nH]cccc-3c2=O)CC1,9.63
14,OCCNc1cc(N2CCN(Cc3ccccc3)C(CCO)C2)ncn1 (centres undefined),-11.8
15,CN(C)c1nc2c(c(N3CCCC3)n1)CCN(C(=O)c1ccc[nH]1)CC2,34.5
16,CC(NC(=O)c1cc(-c2cccc(Cl)c2)no1)C(=O)N(C)C (centres undefined),-21.6
17,CNC(=O)CN(C(=O)c1cc(C(C)C)no1)c1cccc(F)c1,-10.5
18,Cn1cc(C2CC(=O)NC23CCN(C(=O)C2CC=CC2)CC3)cn1 (centres undefined),-61.6
19,CC1CCN(CCNC(=O)Nc2ccc(F)cc2Cl)CC1,56.4
20,CSCC1CCCN(c2ncnc3oc(C)nc23)C1 (centres undefined),-0.532
21,Cc1ccc(CN2CCn3cc(CN(C)Cc4ccco4)nc3C2)o1,-3.16
